Bioassay records: PubChem, several laboratories
MPTP inh: permeability transition pore inhibition; isolated mouse mitochondria, Ca2+ swelling absorbance, 30 min; inhibition, % at 10 µM; 1.4% of 360,000 active;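 active means inhibition of 50% or more, scaled per plate between neutral and stimulator controls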;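 further: 0% = DMSO wells given calcium and 100% = 1 mM EGTA wells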
Beta cell apopt: beta cell apoptosis inhibition; protection from apoptosis, % (concentration not given with the values); 0.8% of 300,000 active; AID 435005; INS-1E cytokine-induced death, ATP luminescence, 48 h; percent of positive-control rescue, neutral wells zero;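 active means Every replicate reaches about 75%, or at least half do and their mean reaches it too, limit read from the data; inconclusive means At least half of replicates reach the limit but their mean does not; inactive means Under half of replicates reach the limit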;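 further: 0% = cytokine-treated negative control wells and 100% = positive control rescue; higher means more ATP so stronger rescue from cytokine killing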
CSC inhib: cancer stem cell inhibition | cancer stem cell-like cells viability, luminescence | inhibition, % at 7.5 µM | 1.1% of 300,000 active; in the data active means inhibition above about 75%; inconclusive means no clear call, values can overlap the other calls; tested in HMLE shEcad cells
Mdm2 MdmX PPI: human Mdm2/MdmX binding inhibition. O15151+Q00987. SaOS-2 split-luciferase Mdm2/MdmX complementation, luminescence. inhibition, % at 8 µM. 3% of 330,000 active. AID 485346;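 active means inhibition of at least 50% at 8 µM in the primary screen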
Calb FLC: affects C. albicans growth with fluconazole | C. albicans CaCi-2 (fluconazole-resistant clinical isolate) + fluconazole, Alamar Blue growth, 48 h | growth inhibition, % (concentration not given with the values) | 0.57% of 300,000 active | AID 1979;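 active means growth inhibition above about 58% in most replicates, limit read from the data, passing the limit was not always enough; inconclusive means exactly half the replicates above a set limit; inactive means most replicates below a set limit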;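 further: all wells also contain fluconazole at 8 µg/ml as a sub-toxic cotreatment; 0% = median of DMSO wells and 100% = median of geldanamycin control wells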
SKKanGAS inh: blocks kanamycin growth of S. pyogenes SKKanGAS strain; inhibition, % at 7.5 µM; BacTiter-Glo, 6 h; 1.3% of 300,000 active;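 active means mean replicate score, as percent of positive control median, at least 50; inconclusive means mean below 50 but one replicate at or above 50; inactive means mean and every replicate below 50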;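 further: strain carries kanamycin resistance gene driven by streptokinase promoter and grows in 40 µg/ml kanamycin; loss of luminescence reflects streptokinase promoter inhibition or plain growth inhibition; 0% = median of DMSO wells and 100% = positive control at its reference dose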
Mdm2-MdmX conf: confirmation of human Mdm2/MdmX interaction inhibitors | shares compounds with Mdm2 MdmX PPI | Mdm2-MdmX binding, luminescent assay | inhibition, % at 8 µM | 55% of 10,000 active | AID 489028; in the data active means inhibition above about 40%
FLuc counter: inhibits full-length luciferase, flagging false Mdm2/MdmX hits. inhibition, % at 8 µM. AID 504607. 77% of 6,200 active. shares compounds with Mdm2 MdmX PPI. SaOS-2 full-length luciferase counterscreen, luminescence;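 active means mean inhibition at 8 µM reaching about 37%, which flags the compound as non-specific, limit read from the data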;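 further: p53-null SaOS-2 cells with luciferase driven by a doxycycline-inducible promoter; compound on cells about two nights before reading with doxycycline added after day one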
* marks the source's active call; other numbers are inactive results; ? = inconclusive; . = not tested or not shown. Compounds with a hit are over-represented: about 5.4% of the library has one in this group of screens.

SMILES	MPTP inh	Beta cell apopt	CSC inhib	Mdm2 MdmX PPI	Calb FLC	SKKanGAS inh	Mdm2-MdmX conf	others
COc1ccc(-c2oc3c(OC)c(OC)c(OC)c(O)c3c(=O)c2OC)cc1OC	0	9	-9	79*	20	14	87*	FLuc counter=47*
CN(C(=O)c1cn2ccccc2n1)c1c(N)n(Cc2ccccc2)c(=O)[nH]c1=O	-2	-2	-9	-26	-5	-5	.
O=C(Oc1c(CN2CCOCC2)cc(Cl)c2cccnc12)c1ccccc1Br	-4	97*	19	52*	87*	26	32
CC(CN1CCCC1)OC(=O)c1ccc(F)cc1 (configuration not stated)	0	.	-8	8	10	-3	.
CC(C)(C)n1nnnc1C(c1ccc(C(F)(F)F)cc1)N(Cc1ccc(F)cc1)Cc1ccco1 (configuration not stated)	6	107*	-9	90*	4	-2	27
COc1ccc(OC)c(NC(=O)C2CC(/C=C/c3ccccc3)=NO2)c1 (configuration not stated)	0	2	-1	-16	-2	8	.
COc1ccc(/C=N/Nc2nc3ccccc3[nH]2)c(OC)c1OC	1	34	3	22	-3	2	.
CCCc1ccc(S(=O)(=O)NCCc2ccncc2)cc1	8	10	-1	3	-1	-26	.
NC(N)=N/N=C/c1ccc(OCc2ccccc2Cl)cc1	9	8	105*	98*	-4	16	67*	FLuc counter=32
O=C(CSc1nnc(-c2ccco2)o1)NC1CCCCC1	-1	-5	-11	15	-15	-2	.
C=CCN1C(=O)C2C3C=CC(C2C1=O)C1C2C(=O)N(CC=C)C(=O)C2C31 (configuration not stated)	-1	-4	8	8	8	-6	.
COC(=O)c1c(N)sc(C(=O)NCCc2ccccc2)c1C	2	8	25	65*	51	0	59*	FLuc counter=73*
N#C/C(=C\C=C\c1ccccc1[N+](=O)[O-])c1nc(-c2ccc3c(c2)OCO3)cs1	2	-1	-1	63*	-11	-2	7
N=c1c2c(ncn1CCN1CCOCC1)Oc1cc(O)ccc1C2c1ccccc1 (configuration not stated)	-1	4	-11	15	-4	-7	.
O=C(Nc1cc(=O)[nH]c(=O)[nH]1)c1cc(Cl)ccc1Cl	1	19	50	64*	-12	-3	56*	FLuc counter=58*
CC(C)C[C@H](NC(=O)c1[nH]cnc1C(=O)N[C@@H](C)C(=O)OC(C)(C)C)C(=O)OC(C)(C)C	0	3	-1	63*	20	28	12
COC(=O)N/N=C/c1ccc(-c2ccc(Cl)cc2Cl)o1	0	-19	-10	-4	0	-2	.
CCC(C)Nc1nc(-c2ccccn2)nc2ccccc12 (configuration not stated)	0	90*	29	82*	-5	89*	58*	FLuc counter=29
CC(C)CC(NC(=O)OCc1ccccc1)C(=O)NC(Cc1ccccc1)C(=O)CCl (configuration not stated)	0	.	.	.	.	.	.
CN(Cc1ccccc1)S(=O)(=O)c1ccc2c(c1)OCCO2	1	2	-3	1	-4	8	.
Clc1ccc(C2=Nn3c(nnc3-c3n[nH]c4c3CCC4)SC2)cc1Cl	3	-32	32	89*	-7	36	69*	FLuc counter=34
CCOC(=O)/C(C#N)=C/Nc1cc(C(C)(C)C)sc1C(C)=O	2	-2	5	9	-6	-2	.
CC1(C)Oc2ccc3ccc(=O)oc3c2/C(=C/Nc2ccc(O)cc2)C1=O	2	-15	-1	55*	2	13	25
COC(=O)C1=C(C(=O)OC)[C@@H]2N(Cc3ccccc3)c3ccccc3[C@@]23C[C@@H](C(=O)OC)N(C(=O)c2cc(C)oc2C)C3=N1	-2	2	26	57*	12	6	7
C/C(=N\Nc1ccc(Cl)c(C(=O)O)c1)c1ccccn1	0	-4	-10	6	-4	1	.
